Calls of active or inactive are those of the source. Where a call stands in place of a potency, no number is given. Calls come from the whole dose curve; as a rule, active = well fitted curve in the direction sought with a large enough effect in the repeat runs; inconclusive = weak or mixed curves; inactive = flat fitted curve, though single readings scatter.

One assay is described as follows: qHTS assay to test for compound auto fluorescence at 460 nm (blue) in HEK293 cells (AID 720678). Particulars: blue autofluorescence 405/460 nm; series mostly up to 91.3 µM. The procedure, abridged:
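Cells were seeded and left to adhere for 4-5 hr at 37C. Compounds were then pin-transferred. After an overnight incubation at 37C under 5% CO2, intrinsic fluorescence at 405/460 nm was measured and referenced to triamterene.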
Turning to `CCOC(=O)CC(=O)c1cc(F)c(Cl)nc1Cl`, the Potency entry was “inactive”.

Consider `Cc1cccc(C(C)(C)C)c1O`, for which the Potency result was “inactive”.

As to `C=Cc1c(C)c2cc3[nH]c(cc4nc(cc5nc(cc1[nH]2)C(C)=C5CCC(=O)O)C(CCC(=O)O)=C4C)c(C)c3C=C`, the Potency entry was “inactive”.

With `CCCCCCCCCC(=O)OCC`, the Potency entry is “inactive”.

Consider `CC(C)CCCC(C)CCO` (centres undefined), for which the Potency entry is “inactive”.

Regarding `Cc1cccc(Oc2ccccc2)c1`, the Potency result is “inactive”.

For the molecule `Nc1ccc(C(=O)Nc2ccccc2N)cc1`, the Potency result is “inactive”.

Consider `CC(=O)/C(C)=C/C1C(C)=CCCC1(C)C` (centres undefined), for which the Potency result was “inactive”.

As to `CC(C)(C)c1ccc(S)cc1`, the Potency result is “inactive”.

For the molecule `COc1ccc2[nH]c(S(=O)Cc3ncc(C)c(OC)c3C)nc2n1` (centres undefined), the Potency result was “inactive”.

`CCCCCCCCCCCCCCCC(=O)OC/C=C(C)/C=C/C=C(C)/C=C/C1=C(C)CCCC1(C)C`: the Potency result is “inactive”.

Turning to `O=[N+]([O-])c1cc[n+]([O-])cc1`, the Potency entry is “inactive”.

With `CC(CN)CCCN` (centres undefined), the Potency result was “inactive”.

As to `CC(=O)NCCCS(=O)(=O)O`, the Potency entry is “inactive”.

For the molecule `CCCCCCCCCO`, the Potency result was “inactive”.

Take `CC(=O)[C@@]1(O)CC[C@H]2[C@@H]3C[C@H](C)C4=CC(=O)CC[C@]4(C)[C@H]3CC[C@@]21C`: the Potency entry was “inactive”.

Turning to `C=CCCCCCC`, the Potency entry is “inactive”.

Regarding `C=CC[N+]1([C@H]2C[C@H]3[C@@H]4CC[C@H]5C[C@H](OC(C)=O)[C@@H](N6CCCCC6)C[C@]5(C)[C@H]4CC[C@]3(C)[C@H]2OC(=O)CC)CCCCC1`, the Potency result is “inactive”.

`O=C(O)Cc1sc(-c2ccccc2)nc1-c1ccc(Cl)cc1`: the Potency result was “inactive”.

Turning to `Nc1nc(CC(=O)O)cs1`, the Potency result was “inactive”.

Turning to `OCC1CC2CC1C1CCC(CO)C21` (centres undefined), the Potency entry was “inactive”.

Consider `FC(F)(F)C(F)(F)C(F)(F)C(F)(F)C(F)(F)C(F)(F)CCI`, for which the Potency entry was “inactive”.

Consider `CCN(CCO)CCCC(C)Nc1ccnc2cc(Cl)ccc12` (centres undefined), for which the Potency entry was “inactive”.

`Nc1nc(N)c(-c2ccccc2)s1`: the Potency result is “inactive”.

Take `CCC(C)N(C)C(=O)c1cc2ccccc2c(-c2ccccc2Cl)n1` (centres undefined): the Potency result is “inactive”.

As to `Cc1ccc(C(=O)C(C)CN2CCCCC2)cc1` (centres undefined), the Potency result is “inactive”.

For `CCN(CC)CCc1nc(-c2ccccc2)no1`, the fluorescence, % of triamterene was -0.138% [at 18.6 µM] (inactive).

For the molecule `Cc1cc(CC(=O)O)c(C)n1-c1ccc(Cl)cc1`, the Potency result was “inactive”.

Another assay is described as follows: qHTS assay to test for compound auto fluorescence at 590 nm (red) in HEK293 cells (AID 720679). The conditions noted are these: red autofluorescence 540/590 nm; series mostly up to 91.3 µM. The procedure, abridged: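 Each well held 2,000 HEK293 cells in medium containing 10% dialyzed FBS. Following 4-5 hr attachment at 37C, 23 nL test compound or DMSO was added; plates sat overnight, and red fluorescence (540/590nm) was recorded.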
Take `Cn1c(N)nc2nc[nH]c2c1=O`: the call was inactive.

Consider `CCOC(=O)CC(=O)c1cc(F)c(Cl)nc1Cl`, for which the molecule was called inactive.

Consider `Cc1cccc(C(C)(C)C)c1O`, for which the molecule was called inactive.

For the molecule `C=Cc1c(C)c2cc3[nH]c(cc4nc(cc5nc(cc1[nH]2)C(C)=C5CCC(=O)O)C(CCC(=O)O)=C4C)c(C)c3C=C`, the result was inactive.

As to `CCCCCCCCCC(=O)OCC`, the result was inactive.

As for `CC(C)CCCC(C)CCO` (centres undefined), the molecule was classed as inactive.

Consider `Cc1cccc(Oc2ccccc2)c1`, for which the outcome was inactive.

As for `Nc1ccc(C(=O)Nc2ccccc2N)cc1`, the call was inactive.

For the molecule `CC(=O)/C(C)=C/C1C(C)=CCCC1(C)C` (centres undefined), the molecule was called inactive.

With `N=C(N=C(N)N)N1CCOCC1`, the fluorescence, % of fluorescent control is 0.0856% [at 18.6 µM] (inactive).

On to `CC(C)(C)c1ccc(S)cc1`, for which the molecule was called inactive.

In the case of `NC(=S)N/N=C/c1cccnc1`, the molecule was called inactive.

As to `COc1ccc2[nH]c(S(=O)Cc3ncc(C)c(OC)c3C)nc2n1` (centres undefined), the molecule was classed as inactive.

Consider `CCCCCCCCCCCCCCCC(=O)OC/C=C(C)/C=C/C=C(C)/C=C/C1=C(C)CCCC1(C)C`, for which the molecule was called inactive.

On to `O=[N+]([O-])c1cc[n+]([O-])cc1`, for which the result was inactive.

As for `CC(CN)CCCN` (centres undefined), the result was inactive.

On to `CC(=O)NCCCS(=O)(=O)O`, for which the call was inactive.

Turning to `CC[C@]12CCCN3CCc4c(n(c5ccccc45)C(=O)C1)[C@@H]32`, the fluorescence, % of fluorescent control is 0.0084% [at 18.6 µM] (inactive).

As to `C=CCCCCCC`, the call was inactive.

With `O=C(O)Cc1sc(-c2ccccc2)nc1-c1ccc(Cl)cc1`, the molecule was classed as inactive.

Regarding `Cc1c(Cn2ccnc2)c2ccccc2n1CCC(=O)O`, the molecule was called inactive.

In the case of `Nc1nc(CC(=O)O)cs1`, the molecule was classed as inactive.

Take `OCC1CC2CC1C1CCC(CO)C21` (centres undefined): the call was inactive.

In the case of `FC(F)(F)C(F)(F)C(F)(F)C(F)(F)C(F)(F)C(F)(F)CCI`, the molecule was classed as inactive.

Take `CCN(CCO)CCCC(C)Nc1ccnc2cc(Cl)ccc12` (centres undefined): the call was inactive.

On to `Nc1nc(N)c(-c2ccccc2)s1`, for which the outcome was inactive.

Consider `CCC(C)N(C)C(=O)c1cc2ccccc2c(-c2ccccc2Cl)n1` (centres undefined), for which the call was inactive.

Turning to `NCCCOCCOCCOCCCN`, the call was inactive.

For the molecule `Cc1ccc(C(=O)C(C)CN2CCCCC2)cc1` (centres undefined), the molecule was called inactive.

Turning to `CC(C)(C)C1CCCCC1O` (centres undefined), the molecule was classed as inactive.

With `CCN(CC)CCc1nc(-c2ccccc2)no1`, the fluorescence, % of fluorescent control is 0.0464% [at 18.6 µM] (inactive).

The values are drawn from PubChem BioAssay (Tox21).
